Records with an inconclusive call do not appear. Entries that show only a call come without a potency. Activity calls are given as the source filed them. Unless noted, calls come from the whole dose curve; as a rule, active = well fitted curve in the direction sought with a large enough effect in the repeat runs; inconclusive = weak or mixed curves; inactive = flat fitted curve, though single readings scatter.

Chain of Glucocorticoid receptor (Homo sapiens) (P04150 whole entry, looked up): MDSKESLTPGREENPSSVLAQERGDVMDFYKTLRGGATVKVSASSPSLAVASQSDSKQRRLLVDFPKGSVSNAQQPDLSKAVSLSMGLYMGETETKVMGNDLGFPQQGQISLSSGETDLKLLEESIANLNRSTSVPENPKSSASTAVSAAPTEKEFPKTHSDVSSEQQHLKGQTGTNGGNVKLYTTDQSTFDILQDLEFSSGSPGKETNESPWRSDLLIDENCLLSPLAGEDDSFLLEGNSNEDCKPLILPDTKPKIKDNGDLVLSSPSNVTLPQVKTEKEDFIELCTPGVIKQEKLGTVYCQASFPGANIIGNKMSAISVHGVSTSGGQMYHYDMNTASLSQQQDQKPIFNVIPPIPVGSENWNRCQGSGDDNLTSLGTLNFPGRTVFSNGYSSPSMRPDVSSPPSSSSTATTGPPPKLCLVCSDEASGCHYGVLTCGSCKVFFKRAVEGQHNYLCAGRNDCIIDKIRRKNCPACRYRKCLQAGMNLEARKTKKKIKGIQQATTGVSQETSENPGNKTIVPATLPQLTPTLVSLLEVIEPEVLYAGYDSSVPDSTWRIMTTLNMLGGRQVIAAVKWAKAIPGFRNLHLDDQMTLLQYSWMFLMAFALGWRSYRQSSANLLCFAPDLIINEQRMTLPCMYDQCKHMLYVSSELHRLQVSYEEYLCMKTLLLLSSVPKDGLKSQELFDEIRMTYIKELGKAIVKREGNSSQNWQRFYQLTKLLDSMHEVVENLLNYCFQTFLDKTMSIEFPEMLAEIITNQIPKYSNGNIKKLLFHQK

Test system in the first assay: not listed separately
As to the kind of experiment: qHTS assay to test for compound auto fluorescence at 460 nm (blue) in HepG2 cells (AID 720687). The note with it: autofluorescence 405/460 nm, 1 h; series mostly up to 91.3 µM; fluorescence, % of fluorescent control: at the top concentration. Summed up: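 Blue-channel autofluorescence (Ex/Em 405/460 nm, triamterene-equivalent) was measured after 1 hr compound exposure at 37 C, 5% CO2. Cells were HepG2, plated overnight at 37 C in MEM plus 10% FBS.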
`C[Si]1(C)O[Si](C)(C)O[Si](C)(C)O[Si](C)(C)O1`: the compound was classed as inactive.

`CCCCCCCCCCCC(=O)OC`: the compound was classed as inactive.

As to `CCc1ccccc1CC`, the compound was classed as inactive.

Turning to `OCc1ccccc1`, the call was inactive.

As for `C=CCc1ccc(OC)c(OC)c1`, the compound was classed as inactive.

Regarding `C=Cc1ccc(C)cc1`, the compound was called inactive.

Regarding `O=C(O)c1ccc(C(=O)O)c(C(=O)O)c1`, the result was inactive.

Take `CC(=O)OCc1ccco1`: the call was inactive.

`CN(C)c1ccc(O)c2c1C[C@H]1C[C@H]3[C@H](N(C)C)C(=O)C(C(N)=O)=C(O)[C@@]3(O)C(=O)C1=C2O`: the outcome was inactive.

For the compound `CCO[Si](CCCN)(OCC)OCC`, the outcome was inactive.

As to `CN(C)CCOC(=O)COc1ccc(Cl)cc1`, the compound was called inactive.

In the case of `CC(CCl)OP(=O)(OC(C)CCl)OC(C)CCl` (stereo not given), the compound was classed as inactive.

`O=c1[nH]cnc2[nH]ncc12`: the compound was called inactive.

As to `COc1ccc(CCC(C)=O)cc1`, the “fluorescence, % of fluorescent control” value is -0.01% (inactive).

As to `COC(=O)CCCC(=O)OC`, the result was inactive.

`COc1ccc([N+](=O)[O-])cc1N`: the compound was classed as inactive.

Consider `CCCOC(=O)c1ccccc1`, for which the result was inactive.

As to `O=C(O)c1ccc(S(=O)(=O)N(Cl)Cl)cc1`, the outcome was inactive.

`Brc1ccc(Br)c(Br)c1`: the result was inactive.

On to `NCCCCCCN`, for which the call was inactive.

As for `CC1(C)NC(=O)NC1=O`, the result was inactive.

`CCNC(=S)NCC`: the call was inactive.

Take `CCCCCCCCCCO`: the outcome was inactive.

On to `CCOC(=O)c1ccc(N)cc1`, for which the compound was classed as inactive.

For `Cc1ccc(C(C)C)c(O)c1`, the compound was called inactive.

Regarding `CC(C)(Oc1ccc(CCNC(=O)c2ccc(Cl)cc2)cc1)C(=O)O`, the result was inactive.

Regarding `O=C(O)c1cc2ccccc2cc1O`, the compound was called inactive.

For the compound `C=C(C)[C@H]1CC=C(C)C(=O)C1`, the call was inactive.

On to `CC(=O)CC(C)(C)O`, for which the call was inactive.

For the compound `CN(C)c1ccc(Cc2ccc(N(C)C)cc2)cc1`, the compound was called inactive.

Regarding `Cc1ccc2ncccc2c1`, the call was inactive.

For the compound `CSc1ccc(Cl)cc1`, the compound was classed as inactive.

Take `COc1ccc(OC)cc1`: the compound was classed as inactive.

Regarding `O=S(=O)(O)c1ccccc1`, the result was inactive.

As for `CC(C)c1cccc(C(C)C)c1`, the outcome was inactive.

With `COc1ccccc1OCC(O)CO` (stereo not given), the compound was classed as inactive.

As to `C=CC(C)CCCC(C)(C)O` (stereo not given), the outcome was inactive.

Another assay addresses Glucocorticoid receptor (Homo sapiens) (UniProt P04150). The assay is described as follows: qHTS assay to identify small molecule agonists of the glucocorticoid receptor (GR) signaling pathway (AID 720691; active = well fitted activation curve with a large enough effect in the signal ratio in the repeat runs, not every such curve was filed as active; the % refers to the signal ratio). The note with it: GR-bla HeLa, beta-lactamase reporter ratio, 18 h; series mostly up to 62.4 µM; activation: at the top concentration. Summed up:
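A HeLa cervical cancer line expressing GR and a glucocorticoid response element-driven beta-lactamase gene is treated with compounds for 18 h; LiveBLAzer B/G FRET substrate is then applied and fluorescence read.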
In general terms: In qHTS, concentration-response curves come from the screen itself.
For the compound `CCc1ccccc1CC`, the result was inactive.

On to `OCc1ccccc1`, for which the result was inactive.

As for `C=CCc1ccc(OC)c(OC)c1`, the result was inactive.

Take `C=Cc1ccc(C)cc1`: the outcome was inactive.

Turning to `CN(C)c1ccc(O)c2c1C[C@H]1C[C@H]3[C@H](N(C)C)C(=O)C(C(N)=O)=C(O)[C@@]3(O)C(=O)C1=C2O`, the outcome was inactive.

Take `CCO[Si](CCCN)(OCC)OCC`: the outcome was inactive.

In the case of `O=c1[nH]cnc2[nH]ncc12`, the outcome was inactive.

For `COC(=O)CCCC(=O)OC`, the result was inactive.

In the case of `CCCOC(=O)c1ccccc1`, the outcome was inactive.

In the case of `CC1(C)NC(=O)NC1=O`, the outcome was inactive.

As to `CCOC(=O)c1ccc(N)cc1`, the outcome was inactive.

Consider `O=C(O)c1cc2ccccc2cc1O`, for which the outcome was inactive.

As for `C=C(C)[C@H]1CC=C(C)C(=O)C1`, the result was inactive.

Consider `CC(=O)CC(C)(C)O`, for which the result was inactive.

On to `CSc1ccc(Cl)cc1`, for which the outcome was inactive.

The next assay has the same target. The assay is described as follows: qHTS assay to identify small molecule antagonists of the glucocorticoid receptor (GR) signaling pathway (AID 720692; active = well fitted inhibition curve with a large enough effect in the signal ratio in the repeat runs, not every such curve was filed as active; the % refers to the signal ratio). To be noted: GR-bla HeLa, beta-lactamase FRET ratio, dexamethasone-stimulated, 18 h; series mostly up to 58.5 µM; activity change, negative = inhibition: at the top concentration. Summed up: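 GRE-bla HeLa line, dex-stimulated (5 nM final). Compound exposure 18 h, 37 C. Beta-lactamase FRET read after 2 h RT substrate.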
In the case of `CCCCCCCCCCCC(=O)OC`, the Potency result is “inactive”.

Consider `CCc1ccccc1CC`, for which the Potency entry is “inactive”.

Regarding `OCc1ccccc1`, the Potency result is “inactive”.

As for `C=CCc1ccc(OC)c(OC)c1`, the Potency entry is “inactive”.

As for `C=Cc1ccc(C)cc1`, the Potency result is “inactive”.

As to `O=C(O)c1ccc(C(=O)O)c(C(=O)O)c1`, the Potency result is “inactive”.

Turning to `CN(C)c1ccc(O)c2c1C[C@H]1C[C@H]3[C@H](N(C)C)C(=O)C(C(N)=O)=C(O)[C@@]3(O)C(=O)C1=C2O`, the Potency entry is “inactive”.

For the compound `CCO[Si](CCCN)(OCC)OCC`, the “activity change, negative = inhibition” value is 8% (inactive).

For the compound `CN(C)CCOC(=O)COc1ccc(Cl)cc1`, the Potency result was “inactive”.

As for `O=c1[nH]cnc2[nH]ncc12`, the Potency result is “inactive”.

Consider `COC(=O)CCCC(=O)OC`, for which the “activity change, negative = inhibition” value is 0.0709% (inactive).

Take `COc1ccc([N+](=O)[O-])cc1N`: the Potency entry was “inactive”.

As to `CCCOC(=O)c1ccccc1`, the “activity change, negative = inhibition” value is -5.2% (inactive).

Take `O=C(O)c1ccc(S(=O)(=O)N(Cl)Cl)cc1`: the “activity change, negative = inhibition” value was 1.02% (inactive).

Turning to `CC1(C)NC(=O)NC1=O`, the “activity change, negative = inhibition” value is 9.9% [at 78.9 µM] (inactive).

As for `CCCCCCCCCCO`, the Potency result was “inactive”.

For the compound `CCOC(=O)c1ccc(N)cc1`, the “activity change, negative = inhibition” value was 2.02% (inactive).

As to `Cc1ccc(C(C)C)c(O)c1`, the “activity change, negative = inhibition” value is -2.46% (inactive).

On to `CC(C)(Oc1ccc(CCNC(=O)c2ccc(Cl)cc2)cc1)C(=O)O`, for which the “activity change, negative = inhibition” value was 12.9% [at 27 µM] (inactive).

For the compound `O=C(O)c1cc2ccccc2cc1O`, the Potency result was “inactive”.

As for `C=C(C)[C@H]1CC=C(C)C(=O)C1`, the Potency result was “inactive”.

As for `CC(=O)CC(C)(C)O`, the Potency entry was “inactive”.

In the case of `CN(C)c1ccc(Cc2ccc(N(C)C)cc2)cc1`, the “activity change, negative = inhibition” value was 17.7% (inactive).

`Cc1ccc2ncccc2c1`: the Potency entry was “inactive”.

For `CSc1ccc(Cl)cc1`, the Potency entry was “inactive”.

As to `COc1ccc(OC)cc1`, the Potency entry is “inactive”.

Take `O=S(=O)(O)c1ccccc1`: the Potency entry is “inactive”.

As to `CC(C)c1cccc(C(C)C)c1`, the “activity change, negative = inhibition” value was 0.133% [at 78.9 µM] (inactive).

Values taken from PubChem BioAssay (Tox21).
